Measurements: PubChem BioAssay (EPA / NIEHS)
Active and inactive are the calls of the source. Rule for the calls, unless noted: active = hit-call score of the fitted dose curve at least 0.9, where 1 is the maximum; inactive = score below 0.9.

Molecular target: Peroxisome proliferator-activated receptor gamma (Homo sapiens) (UniProt P37231)
Assay: OT_PPARg_PPARgSRC1_1440: Odyssey Thera (OT) 24-hour Protein-Complementation Assay for Peroxisome Proliferator-activated Receptor Gamma/ SRC-1 Co-activator (AID 2283388; active = hit-call score of the fitted dose curve at least 0.9, where 1 is the maximum;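 note: nuclear to cytoplasmic ratio of reconstituted Venus YFP fluorescence in fixed imaged cells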)
Settings: not given
Procedure, shortened: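 Transient HEK293T, YFP fragments 1-158/159-239 (mutant IFP1/IFP2) fused to PPARg/SRC-1; 24 h dosing; fix 4% formaldehyde, Draq5; Opera imaging 488/635 nm; N/C ratio, gain vs DMSO.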

Peroxisome proliferator-activated receptor gamma (Homo sapiens), sequence (P37231 whole entry, looked up): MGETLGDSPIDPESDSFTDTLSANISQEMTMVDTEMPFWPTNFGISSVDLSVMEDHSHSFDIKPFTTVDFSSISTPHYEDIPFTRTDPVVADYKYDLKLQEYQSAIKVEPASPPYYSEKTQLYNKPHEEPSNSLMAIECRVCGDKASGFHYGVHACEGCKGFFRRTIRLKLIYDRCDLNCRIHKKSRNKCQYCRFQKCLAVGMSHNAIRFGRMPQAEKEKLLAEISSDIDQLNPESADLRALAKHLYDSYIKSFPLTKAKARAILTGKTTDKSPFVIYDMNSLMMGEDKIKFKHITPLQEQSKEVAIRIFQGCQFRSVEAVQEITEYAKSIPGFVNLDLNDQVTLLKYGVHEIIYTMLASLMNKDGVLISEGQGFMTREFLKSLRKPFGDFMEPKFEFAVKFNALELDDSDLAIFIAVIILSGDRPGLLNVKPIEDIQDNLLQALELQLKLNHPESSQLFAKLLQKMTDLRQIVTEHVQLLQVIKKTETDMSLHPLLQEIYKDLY

SMILES | outcome
C=C[Si]1(C)O[Si](C)(C=C)O[Si](C)(C=C)O[Si](C)(C=C)O1 (configuration not stated) | inactive
CC(=O)O[C@@H]1CC2CCC1(C)C2(C)C (some centres not stated) | inactive
CC(CN=Cc1ccccc1O)N=Cc1ccccc1O (configuration not stated) | inactive
OCc1cccc(Oc2ccccc2)c1 | inactive
CC(C)CC(C)CC(O)CC(C)C (configuration not stated) | inactive
CC1(C)C(=O)N(Cl)C(=O)N1Br | inactive
COc1ccc(N=Nc2cc(C)c(N=Nc3ccc(S(=O)(=O)O)cc3)cc2OC)cc1 | inactive
CC(C)CCOC(=O)c1ccccc1 | inactive
CC(C)Nc1nc(N)nc(Cl)n1 | inactive
CCOC(=O)c1ccc(N)cc1 | inactive
O=P(O)(O)O | inactive
CCOC(=O)[C@@H](C)Oc1ccc(Oc2nc3ccc(Cl)cc3o2)cc1 | inactive
CCc1cc(C(C)(C)C)c(O)c(C(C)(C)C)c1 | inactive
O=C(O)CCCCCCCCC(=O)O | inactive
CCCCCCCC(=O)OCC(O)CO (configuration not stated) | inactive
CC(=O)O[C@H]1C[C@@H]2CC[C@@]1(C)C2(C)C | inactive
CN(C)c1cccc(O)c1 | inactive
Cc1cc(S(=O)(=O)O)ccc1N=Nc1c(O)ccc2ccccc12 | inactive
O=C(Nc1ccc2c(O)c(N=Nc3ccc(N=Nc4ccc(S(=O)(=O)O)cc4)cc3)c(S(=O)(=O)O)cc2c1)c1ccccc1 | inactive
CCCCCCC(=O)c1ccccc1 | inactive
C=C1CC[C@H](O)C/C1=C/C=C1\CCC[C@]2(C)[C@@H]([C@H](C)/C=C/[C@H](C)C(C)C)CC[C@@H]12 | inactive
Nc1ccc(N)c2c1C(=O)c1ccccc1C2=O | inactive
CCCCC1CCC(O)CC1 (configuration not stated) | inactive
CCCCCCCCN1CCCC1=O | inactive
Cc1cc(=O)oc2cc(N(C)C)ccc12 | inactive
C#CC(C)(O)CC(C)C (configuration not stated) | inactive
BrCc1cccc(Oc2ccccc2)c1 | inactive
Cc1ccc(S(=O)(=O)Oc2ccc(N=Nc3ccc(-c4ccc(N=Nc5c(O)ccc6cc(S(=O)(=O)O)cc(S(=O)(=O)O)c56)c(C)c4)cc3C)cc2)cc1 | inactive
C[C@H]1O[C@@H](O[C@H]2[C@@H](O)C[C@H](O[C@H]3[C@@H](O)C[C@H](O[C@H]4CC[C@@]5(C)[C@H](CC[C@@H]6[C@@H]5C[C@@H](O)[C@]5(C)[C@@H](C7=CC(=O)OC7)CC[C@]65O)C4)O[C@@H]3C)O[C@@H]2C)C[C@H](O)[C@@H]1O | inactive

Read-out: not listed separately
Assay: CEETOX_H295R_OHPREG: CeeTox H295R High-throughput Steroidogenesis Assay for OH-Pregnenolone (OHPREG) (AID 2283434)
Settings: actives raise or lower the signal
Procedure, shortened: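 Secreted 17alpha-hydroxypregnenolone measured by HPLC-MS/MS after liquid-liquid extraction. Human adrenal H295R cells received 48 h forskolin (10 uM) stimulation before 48 h chemical exposure at 0.1% final DMSO; MTT viability in same wells; bidirectional fit against DMSO.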

SMILES | outcome | AC50
CCC(C)c1cc([N+](=O)[O-])cc([N+](=O)[O-])c1OC(=O)OC(C)C (configuration not stated) | inactive | –
CC(CN=Cc1ccccc1O)N=Cc1ccccc1O (configuration not stated) | inactive | –
OCc1cccc(Oc2ccccc2)c1 | inactive | –
COCCc1ccc(OCC(O)CNC(C)C)cc1 (configuration not stated) | inactive | –
COc1ccc(N=Nc2cc(C)c(N=Nc3ccc(S(=O)(=O)O)cc3)cc2OC)cc1 | inactive | –
CC(C)Nc1nc(N)nc(Cl)n1 | inactive | –
CCOC(=O)[C@@H](C)Oc1ccc(Oc2nc3ccc(Cl)cc3o2)cc1 | inactive | –
CCc1cc(C(C)(C)C)c(O)c(C(C)(C)C)c1 | inactive | –
C=C1CC[C@H](O)C/C1=C/C=C1\CCC[C@]2(C)[C@@H]([C@H](C)/C=C/[C@H](C)C(C)C)CC[C@@H]12 | – | 4.66 µM (active)
Nc1ccc(N)c2c1C(=O)c1ccccc1C2=O | inactive | –
COc1ccc(CCN2CCC(Nc3nc4ccccc4n3Cc3ccc(F)cc3)CC2)cc1 | – | 0.698 µM (active)
CCCCCCCCN1CCCC1=O | inactive | –
Cc1cc(=O)oc2cc(N(C)C)ccc12 | – | 45.6 µM (active)
BrCc1cccc(Oc2ccccc2)c1 | inactive | –
CC(C)(C)CC(C)(C)c1ccc(OCCOCC[N+](C)(C)Cc2ccccc2)cc1 | inactive | –
CC=Cc1ccc(OCC)c(O)c1 | inactive | –

Read-out: not listed separately
Assay: CEETOX_H295R_OHPROG: CeeTox H295R High-throughput Steroidogenesis Assay for OH-Progesterone (OHPROG) (AID 2283435);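 for AC50: 17alpha-hydroxyprogesterone secreted into medium measured by HPLC-MS/MS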
Settings: actives raise or lower the signal
Procedure, shortened: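 Steps: seed H295R cells and adhere overnight; stimulate with 10 uM forskolin for 48 h; replace with chemical-containing medium (0.1% DMSO) for 48 h; extract medium with MTBE; quantify 17alpha-hydroxyprogesterone by reverse-phase C18 HPLC-MS/MS against a 7-point curve.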

SMILES | outcome | AC50
CCC(C)c1cc([N+](=O)[O-])cc([N+](=O)[O-])c1OC(=O)OC(C)C (configuration not stated) | inactive | –
CC(CN=Cc1ccccc1O)N=Cc1ccccc1O (configuration not stated) | – | 1.97 µM (active)
OCc1cccc(Oc2ccccc2)c1 | – | 50 µM (active)
COCCc1ccc(OCC(O)CNC(C)C)cc1 (configuration not stated) | – | 50 µM (active)
CC1(C)C(=O)N(Cl)C(=O)N1Br | inactive | –
COc1ccc(N=Nc2cc(C)c(N=Nc3ccc(S(=O)(=O)O)cc3)cc2OC)cc1 | – | 34.6 µM (active)
CC(C)Nc1nc(N)nc(Cl)n1 | inactive | –
CCOC(=O)[C@@H](C)Oc1ccc(Oc2nc3ccc(Cl)cc3o2)cc1 | – | 10.1 µM (active)
CCc1cc(C(C)(C)C)c(O)c(C(C)(C)C)c1 | inactive | –
C=C1CC[C@H](O)C/C1=C/C=C1\CCC[C@]2(C)[C@@H]([C@H](C)/C=C/[C@H](C)C(C)C)CC[C@@H]12 | – | 12.3 µM (active)
Nc1ccc(N)c2c1C(=O)c1ccccc1C2=O | – | 1.51 µM (active)
COc1ccc(CCN2CCC(Nc3nc4ccccc4n3Cc3ccc(F)cc3)CC2)cc1 | – | 1.41 µM (active)
CCCCCCCCN1CCCC1=O | inactive | –
Cc1cc(=O)oc2cc(N(C)C)ccc12 | – | 50 µM (active)
BrCc1cccc(Oc2ccccc2)c1 | – | 36.5 µM (active)
CC(C)(C)CC(C)(C)c1ccc(OCCOCC[N+](C)(C)Cc2ccccc2)cc1 | inactive | –
CC=Cc1ccc(OCC)c(O)c1 | – | 11 µM (active)
